# Assay results published in PubChem BioAssay (NCATS).
# Results filed as inconclusive are left out. The source made the active and inactive calls. Unless noted, the call rests on the fitted dose curve.
# Assays:
# [1] = Confirmatory qHTS to identify inhibitors of SARS-CoV-2 cell entry (AID 1645844); further: nearly all actives have a fitted effect of over 45% in size; further: potency means the concentration at half of the fitted maximal effect
# How it was run: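 Luminescence entry read-out after 48 h: spike-pseudotyped MLV particles (Wuhan-Hu-1, 19-aa C-terminal truncation) added to compound-pretreated (1 h) HEK293-ACE2 cells; Data were normalised to bald PP and spike PP wells.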
# [2] = Cytotoxicity counterscreen for inhibitors of SARS-CoV-2 cell entry (AID 1645845); details: outcome: dose series up to 57.1 µM unless noted; further: nearly all actives have a fitted effect of over 50% in size; further: potency means the concentration at half of the fitted maximal effect
# How it was run: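 ATP-content luminescence (ATPLite 1step, 15 min RT) read after 48 h compound exposure of Expi293F cells stably expressing human ACE2; normalized to cells-only wells and media-only wells.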
# [3] = target: Cytochrome P450 2D6 (Homo sapiens) (UniProt P10635); assay: Cytochrome P450 family 2 subfamily D member 6 (CYP2D6) small molecule antagonists: luciferase biochemical (cell-free) qHTS assay (AID 1645840; active means well fitted curve in the direction sought with a large enough effect in the repeat runs; an effect the other way counts as inactive or inconclusive; further: nearly all actives have a fitted effect of over 55% in size; further: potency means the concentration at half of the fitted maximal effect; on activity change, negative = inhibition: on the % scale 0 is the no-effect control and ±100 the full control effect)
# Chain of Cytochrome P450 2D6 (Homo sapiens) (P10635 whole entry, looked up): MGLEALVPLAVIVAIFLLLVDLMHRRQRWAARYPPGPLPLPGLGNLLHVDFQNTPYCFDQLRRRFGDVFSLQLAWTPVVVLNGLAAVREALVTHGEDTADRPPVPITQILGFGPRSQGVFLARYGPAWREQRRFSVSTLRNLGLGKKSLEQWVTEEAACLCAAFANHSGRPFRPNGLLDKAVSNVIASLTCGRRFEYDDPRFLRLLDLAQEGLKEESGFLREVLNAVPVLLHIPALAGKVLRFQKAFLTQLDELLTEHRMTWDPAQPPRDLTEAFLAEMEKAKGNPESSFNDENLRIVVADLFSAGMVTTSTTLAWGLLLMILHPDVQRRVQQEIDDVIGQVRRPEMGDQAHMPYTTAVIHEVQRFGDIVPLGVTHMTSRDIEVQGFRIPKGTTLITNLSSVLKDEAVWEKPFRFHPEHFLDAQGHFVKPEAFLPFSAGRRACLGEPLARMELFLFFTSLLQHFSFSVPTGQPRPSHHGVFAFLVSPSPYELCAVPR
# How it was run: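 P450-Glo CYP2D6 system: proluciferin substrate converted by enzyme to luciferin, read by luminescence proportional to activity. Enzyme-substrate mix with compound 10 min at room temperature, then NADPH regeneration 1 h before detection reagent.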
# [4] = target: Cytochrome P450 2C9 (Homo sapiens) (UniProt P11712); assay: Cytochrome P450 family 2 subfamily C member 9 (CYP2C9) small molecule antagonists: luciferase biochemical (cell-free) qHTS assay (AID 1645842; active means well fitted curve in the direction sought with a large enough effect in the repeat runs; an effect the other way counts as inactive or inconclusive; further: nearly all actives have a fitted effect of over 55% in size; further: potency means the concentration at half of the fitted maximal effect; on activity change, negative = inhibition: on the % scale 0 is the no-effect control and ±100 the full control effect)
# Chain of Cytochrome P450 2C9 (Homo sapiens) (P11712 whole entry, looked up): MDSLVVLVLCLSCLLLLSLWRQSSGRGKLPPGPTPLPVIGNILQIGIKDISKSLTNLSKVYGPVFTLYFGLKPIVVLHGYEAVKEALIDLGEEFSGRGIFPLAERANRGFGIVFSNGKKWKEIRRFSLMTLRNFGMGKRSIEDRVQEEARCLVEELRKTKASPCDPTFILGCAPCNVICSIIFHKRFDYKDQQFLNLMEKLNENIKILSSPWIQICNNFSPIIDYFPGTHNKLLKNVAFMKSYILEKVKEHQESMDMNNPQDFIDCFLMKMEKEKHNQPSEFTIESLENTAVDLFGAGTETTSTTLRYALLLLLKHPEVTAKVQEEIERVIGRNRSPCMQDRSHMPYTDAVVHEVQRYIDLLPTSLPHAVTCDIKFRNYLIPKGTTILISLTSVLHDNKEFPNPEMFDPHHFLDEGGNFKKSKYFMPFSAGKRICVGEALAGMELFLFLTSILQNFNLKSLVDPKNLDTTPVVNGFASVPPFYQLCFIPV
# How it was run: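 P450-Glo CYP2C9 system: proluciferin substrate with enzyme in mix containing 0.4% BSA, 10 min at room temperature, then NADPH regeneration solution added and incubated 1 h at 37C. Detection reagent stopped reaction; luminescence read after 20 min as RLU.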
# [5] = Primary qHTS to identify inhibitors of SARS-CoV-2 cell entry (AID 1645846); details: SARS-CoV-2 pseudovirus cell entry assay, luminescence; activity change, negative = inhibition: at 57.1 µM (top of the series) unless noted; further: nearly all actives have a fitted effect of over 45% in size; further: potency means the concentration at half of the fitted maximal effect
# How it was run: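 HEK293-ACE2 (Expi293F, stable hACE2), 1500 cells/well, o/n 37C; cpd 23 nL pin, 1 h; MLV-PP w/ SARS-CoV-2-S (Wuhan-Hu-1, Δ19 C-term); 48 h 37C; Bright-Glo luminescence; normalized vs S-PP and bald PP.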
# [6] = VSVG counterscreen qHTS to identify inhibitors of SARS-CoV-2 cell entry (AID 1645847); further: nearly all actives have a fitted effect of over 65% in size; further: potency means the concentration at half of the fitted maximal effect; on activity change, negative = inhibition: on the % scale 0 is the no-effect control and ±100 the full control effect
# How it was run: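 Expi293F/hACE2 cells, overnight plating; cpd 1 h, 37C/5% CO2; + VSV-G PP (MLV pseudotyping), 48 h; supernatant removed, Bright-Glo luciferase read. Norm: VSV-G PP and bald PP wells.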
# [7] = target: Glutathione peroxidase 1 (Homo sapiens) (UniProt P07203); assay: Primary qHTS Assay for Inhibitors of Recombinant Selenoprotein Glutathione Peroxidase 1 (GPX1) (AID 1845191; active means well fitted curve in the direction sought with a large enough effect; an effect the other way counts as inactive or inconclusive; further: on the % scale 0 is the no-effect control and ±100 the full control effect; nearly all actives have a fitted effect of over 65% in size)
# Chain of Glutathione peroxidase 1 (Homo sapiens) (P07203 whole entry, looked up): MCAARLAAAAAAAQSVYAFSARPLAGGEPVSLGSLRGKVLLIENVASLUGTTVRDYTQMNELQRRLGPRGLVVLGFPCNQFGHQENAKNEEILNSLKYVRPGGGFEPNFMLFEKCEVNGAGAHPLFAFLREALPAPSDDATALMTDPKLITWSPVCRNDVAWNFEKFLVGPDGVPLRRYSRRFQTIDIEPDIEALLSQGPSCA
# How it was run: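 NADPH consumption tracked by fluorescence at 340/450 nm between t=0 and t=15 min, room temperature. Final mix: 10 nM GPX1, 100 nM glutathione reductase, 1 mM GSH, 0.5 mM NADPH, 0.5 mM cumene hydroperoxide, 0.01% BSA; 30 min compound–enzyme preincubation.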
smiles,measurement,setting,value
CCCCNc1ncc(-c2ccc(CN3CCOCC3)cn2)c(NC2CCC(O)CC2)n1 (stereo unspecified),Potency,[1],1050 nM (active)
same,Potency,[2],inactive
CCN(CC)N(O)N=O,Potency,[3],inactive
same,Potency,[4],inactive
CC(C)(N)Cc1ccccc1,Potency,[4],inactive
CN(C)CCCOc1ccc(-c2ccc3ncc4c(c3c2)n(C2CCOCC2)c(=O)n4C)cn1,Potency,[1],5910 nM (active)
CN1CCC(c2c(O)cc(O)c3c(=O)cc(-c4ccccc4Cl)oc23)C1CO (stereo unspecified),Potency,[1],3040 nM (active)
same,Potency,[2],inactive
same,Potency,[5],2820 nM (active)
same,Potency,[6],2410 nM (active)
C=CC(=O)N[C@H]1CN(c2nc(Nc3cn(C)nc3OC)c3ncn(C)c3n2)C[C@@H]1F,Potency,[1],inactive
same,Potency,[2],inactive
same,Potency,[6],inactive
Cc1cnc(Nc2ccc(F)cc2Cl)nc1-c1c[nH]c(C(=O)NC(CO)c2cccc(Cl)c2)c1 (stereo unspecified),Potency,[1],3830 nM (active)
same,Potency,[2],inactive
same,Potency,[5],8910 nM (active)
same,Potency,[6],1920 nM (active)
CS[C@H]1SC[C@@H]2C(=O)N(C)[C@H](C(C)C)C(=O)OC[C@H](NC(=O)c3cnc4ccccc4n3)C(=O)N[C@H](C)C(=O)N(C)[C@H]1C(=O)N(C)[C@H](C(C)C)C(=O)OC[C@H](NC(=O)c1cnc3ccccc3n1)C(=O)N[C@H](C)C(=O)N2C,Potency,[1],8.6 nM (active)
same,Potency,[2],inactive
same,"activity change, negative = inhibition",[5],-94.2%
NC(=O)/C(=C/n1cnc(-c2cc(C(F)(F)F)cc(C(F)(F)F)c2)n1)c1cncnc1,Potency,[1],607 nM (active)
same,Potency,[2],inactive
same,Potency,[5],1260 nM (active)
same,Potency,[6],108 nM (active)
CCOc1ccc(NC(=O)Cn2cc(C(=O)c3ccccc3)c3ccccc32)cc1,Potency,[4],16900 nM (active)
C=CC(=O)N1CCC(Oc2cc3c(Nc4ccc(Cl)c(Cl)c4F)ncnc3cc2OC)CC1,Potency,[1],1360 nM (active)
same,Potency,[2],inactive
Cc1cc(/C=c2/sc3nc4ccccc4n3c2=O)c(C)n1-c1ccccc1,Potency,[1],34.1 nM (active)
same,Potency,[2],inactive
same,"activity change, negative = inhibition",[5],-93.9%
same,Potency,[6],68.1 nM (active)
CC/C(=C(/c1ccc(O)cc1)c1ccc(OCCNC)cc1)c1ccccc1,Potency,[1],17100 nM (active)
same,Potency,[2],inactive
C=CC(=O)N1CC[C@@H](Oc2nc(Nc3ccc(N4CCC(N5CCN(C)CC5)CC4)cc3)c(C(N)=O)nc2CC)C1,Potency,[1],2350 nM (active)
Nc1ncc(C(=O)NC2CN(C(=O)C3CC3)C2)c2ccc(-c3cccc(F)c3)nc12,Potency,[1],2710 nM (active)
same,Potency,[2],inactive
CN1C(=O)[C@@H](NC(=O)c2cc(Cc3ccccc3)on2)COc2ccccc21,Potency,[1],inactive
same,Potency,[2],inactive
same,Potency,[6],inactive
Nc1ccn([C@@H]2C(F)=C(CO)[C@@H](O)[C@H]2O)c(=O)n1,Potency,[1],1520 nM (active)
same,Potency,[2],inactive
same,"activity change, negative = inhibition",[5],-76.2%
same,Potency,[6],3040 nM (active)
CCN1CCN(C(c2ccc(Cl)cc2)c2ccc(Cl)cc2)CC1,Potency,[3],952 nM (active)
same,Potency,[4],inactive
same,Potency,[7],inactive
CCNCCS(=O)(=O)NC[C@@]1(c2ccccc2)SC(NC(=O)C(C)(C)C)=NN1C(=O)C(C)(C)C,Potency,[1],60.7 nM (active)
same,Potency,[2],inactive
same,"activity change, negative = inhibition",[5],-77.9%
same,Potency,[6],54.1 nM (active)
CCOC(=N)c1nc2ccc3ncnc(Nc4cc(F)c(F)cc4Cl)c3c2s1,Potency,[2],inactive
COc1ccc2[nH]c3c(c2c1)CCN[C@]31CS[C@@H]2c3c(OC(C)=O)c(C)c4c(c3[C@H](COC1=O)N1[C@@H]2[C@H]2c3c(cc(C)c(OC)c3O)C[C@@H]([C@@H]1O)N2C)OCO4,Potency,[1],4.4 nM (active)
same,Potency,[5],631 nM (active)
CNC(=O)c1cccc(-c2ccc3c(N4CCOC[C@@H]4C)nc(N4CCOC[C@@H]4C)nc3n2)c1,Potency,[1],2410 nM (active)
same,Potency,[6],2710 nM (active)
CCCNC(=O)c1cn2ncnc(Nc3cc(C(=O)NC4CC4)ccc3C)c2c1C,Potency,[2],inactive
CCN(CC)CCNc1ccc(C)c2sc3ccccc3c(=O)c12,Potency,[2],28200 nM (active)
C[C@@]1(c2ncncc2F)NC(=O)c2cc(-c3cn[nH]c3)ccc21,Potency,[1],3040 nM (active)
same,Potency,[2],inactive
same,Potency,[6],4820 nM (active)
COC(=O)N[C@@H](C)CNc1nccc(-c2cn(C(C)C)nc2-c2cc(Cl)cc(NS(C)(=O)=O)c2F)n1,Potency,[2],inactive
